# Measurements taken from PubChem BioAssay AID1347417 (National Center for Advancing Translational Sciences (NCATS), 2020).
# The whole screen tested about 120,000 compounds, of which about 5,300 (4.4%) were called active. Inconclusive results (about 22%) are left out. The call rests on the fitted dose curve; in most records, active means well fitted inhibition curve with a large enough effect; inconclusive means small, poorly fitted or top-dose-only effect; inactive means no such curve, though single readings can be large or run the other way. What follows is part of a selection rich in actives, with near analogues and random picks from the rest. Entries that show only a call come without a potency.
# Experiment: qHTS Primary assay for Inhibitors of Plasmodium falciparum Dd2 growth in vitro; further: nearly all actives have a fitted effect of over 65% in size
# Conditions: P. falciparum Dd2 growth, SYBR Green, 72 h; series mostly up to 28.9 µM
# Outline: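 Readout: SYBR Green fluorescence, 485 nm excitation, 535 nm emission, after ~16 h lysis at 37C. Before that, Dd2-infected red cells (2.5% hematocrit) grew 72 h with compound, 29 uM top final concentration.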
# Potency means the concentration at half of the fitted maximal effect.
SMILES,Potency,"activity, negative = inhibition"
CC(C)OCC(=O)N1CCN(c2nc(-c3ccccc3)nc3c2CCC3)CC1,12.6 µM (active),
CC1Oc2ccc(NC(=O)c3ccc([N+](=O)[O-])cc3)cc2CN(Cc2ccccc2)C1=O (stereo unspecified),inactive,
Cc1ccccc1C(=O)N[C@@H]1CN(c2ncccn2)C[C@H]1CO,inactive,
O=C(CCS(=O)(=O)c1cc(Br)cc2c1N(C(=O)C1CC1)CC2)Nc1ccc(C(F)(F)F)cc1,1.12 µM (active),
O=C(c1ccc(C(F)(F)F)cc1)N1CCC([C@@H]2CNC[C@H]2CO)CC1,inactive,
CN1c2cc(C(=O)N3CCC(C(N)=O)CC3)ccc2C(=O)N2CCCCC21 (stereo unspecified),inactive,
CC(=O)c1ccc(NC(=O)COc2ccccc2-c2nc(-c3ccccc3)no2)cc1,inactive,
Oc1ccccc1CNC1(Cc2cc(CN3CCOCC3)on2)COC1,inactive,
Cc1cc(C(=O)N2CCCCCCn3c(nnc3-c3ccc(F)cc3)CC2)nn1C,inactive,
CC(C)N1C(=O)CO[C@H]2CCN(CCCc3ccccc3)CC[C@@H]21,inactive,
O=C(Nc1ccc2ncnc(N3CCCCC3)c2c1)c1cccc(Cl)c1,inactive,
CCC1=Nc2cc(C(=O)NCCCOC(C)C)ccc2Sc2ccc(C)cc21,12.6 µM (active),
O=C(Cn1nc2n(c1=O)CCCC2)Nc1ccc(Cl)cc1,inactive,
COc1ccc(-c2nc(C)nc3c2CN([S+](=O)([O-])c2onc(C)c2C)CC3)cc1,inactive,
CN1c2cc(C(=O)Nc3ccccc3)ccc2C(=O)N2CCCCCC21 (stereo unspecified),inactive,
Cc1oc(-c2cccc(Oc3ccccc3)c2)nc1CN1CCOC(CCN)C1 (stereo unspecified),7.08 µM (active),
CCc1cc(NCCS(=O)(=O)CC)n2nccc2n1,inactive,
CCCCC(CC)CNC(=O)C1CCN(S(=O)(=O)c2cccc3nsnc23)CC1 (stereo unspecified),inactive,
Cc1nc(C(=O)N2CC[C@H](NC(=O)c3snnc3C)C[C@H]2C(=O)N[C@H](CC(C)C)C(N)=O)cs1,inactive,
COc1ccc(-c2cc(N3CCC(NC(=O)c4ccc5c(c4)OCO5)CC3)n[nH]2)cc1,inactive,
COc1ccc(-c2cn3c(n2)sc2cc(C(=O)Nc4ccccc4F)ccc23)cc1,inactive,
Cc1ccccc1CN1CCC(CNC(=O)c2cc3ccc4cccnc4c3[nH]2)CC1,10 µM (active),
CNc1ccc(OC2CCN(C(=O)NCCc3ccccc3)CC2)nc1,inactive,
COc1ccc(S(=O)(=O)N[C@H]2C[C@H]3C(=O)NC[C@@H](CCC(=O)N4CCc5ccccc54)N3C2)cc1,inactive,

SMILES,Potency,"activity, negative = inhibition"
CCN(CC)c1ccc(NC(=O)CN2CCN(CC(=O)Nc3ccc(Cl)cc3)CC2)cc1,8.91 µM (active),
O=C(Cn1cccc1-c1nc(-c2ccc(F)cc2)no1)Nc1cc(F)cc(F)c1,inactive,
COc1ccccc1-c1cc(C(F)(F)F)nc(S(=O)(=O)CCCC(=O)Nc2ccc(F)cc2F)n1,8.91 µM (active),
Cc1ccc(-c2nnc(Nc3ccc(OCC(N)=O)cc3)c3ccccc23)cc1S(=O)(=O)NCC1CCCO1 (stereo unspecified),1.12 µM (active),
CCOC(=O)c1ccc(NC(=O)CCS(=O)(=O)c2ccc3c(c2)oc(=O)n3C)cc1,inactive,
COCCn1ncc(N2CCC(NC(=O)C3CCC3)CC2)cc1=O,inactive,
CC(C)c1nc2nccc(-c3ccc4c(c3)OCCCO4)n2n1,inactive,
COc1ccc(N2CCN(C(=O)c3ccc4c(Cl)c5c(nc4c3)CCCC5)CC2)cc1,inactive,
CCOC(=O)c1c(C)[nH]c(CCC(=O)NCCCN2CCN(c3cc(C)ccc3C)CC2)c1C,10 µM (active),
Cn1nc(-c2ccc(F)cc2)cc1[C@H]1CN2CC[C@H]1C[C@@H]2CNCc1ccccn1,2.82 µM (active),
CCC(CC)C(=O)N[C@@H](Cn1cc(-c2ccccc2F)c(=O)[nH]c1=O)C(=O)O,inactive,
Cc1ccc(N2Cc3c(NCCCOC(C)C)ncnc3N(C)CC2=O)cc1,inactive,
O=C(Cn1cc(SCc2cccc(Cl)c2)c2ccccc21)N1CCCCC1,inactive,
CC(C)c1nnsc1CN1CCn2nc(CCC(=O)N3CCCC3)cc2C1,inactive,
O[C@@H]1C[C@@H](c2nc(Cc3ccc(F)cc3Cl)no2)N(Cc2ncc[nH]2)C1,inactive,
COc1ccc(-c2nccc3c(=O)cc(N(C)c4ccccc4)oc23)cn1,inactive,
NC(=O)CCNC(=O)C1=C[C@@H](NC(=O)CC2(CC(=O)O)CCCC2)[C@@H](O)[C@H](O)C1,inactive,
Cc1cccc(-c2nc3cnccn3c2NCCC(=O)N2CCCCCC2)c1,inactive,
CCOc1ccccc1N(CC)C(=O)Nc1cn(C)c(=O)c2ccccc12,inactive,
COc1cccc(CC(=O)N2CCN(c3cc(-c4cccs4)[nH]n3)CC2)c1,inactive,
Cc1ccc2cc(CCC(=O)O)c(=O)[nH]c2c1,inactive,
CC1=C(c2ccc(Cl)cc2)S(=O)(=O)N=C1N1CCN(c2cc(C)ccc2C)CC1,inactive,
O=C1CCN(Cc2ccc3c(c2)CCO3)CCOCCN1,inactive,
N#Cc1ccccc1NC(=O)c1cc2n(n1)CC(c1ccc(Br)cc1)OC2 (stereo unspecified),inactive,

SMILES,Potency,"activity, negative = inhibition"
CCOC(=O)C1CCN(C(=O)CSc2c3c(nc4ccc(Cl)cc24)CCCC3)CC1,14.1 µM (active),
Cc1ccsc1CN1CCCCCNC(=O)[C@@H]2CCC[C@@H]21,inactive,
COc1ccccc1C(=O)NCc1ccnc2[nH]ccc12,inactive,
Cc1oc2ccn(Cc3ccccc3F)c(=O)c2c1C(=O)NCc1cccnc1,inactive,
CCOc1ccccc1NC(=O)N1CCC(n2c(C)cnc2-c2cccnc2)CC1,inactive,
O=C1CCN(C(=O)C2CCN(C(=O)NC3CCCCC3)CC2)CCCCCCN1,inactive,
CCOc1ccc(C(=O)N2CCN(CCc3ccccn3)CC2)cc1,2.82 µM (active),
CO[C@H]1C(=O)N(C2CCN(C(=O)c3ccncc3)CC2)[C@H]1c1ccncc1,inactive,
CCOc1cc(=O)n2c(c1C(=O)Nc1ccc(F)cc1F)CCCC2,inactive,
COc1ccc(-c2cc(CC3(N(Cc4ccc(CO)o4)Cc4ccc(CO)o4)COC3)no2)cc1,inactive,
CN(Cc1ccc(-c2ccccc2)cc1)C(=O)c1ccccc1F,inactive,
Cc1cn2nc(C(=O)N3CCC(NC(=O)c4ccc(C#N)cc4)CC3)cc2c(=O)[nH]1,inactive,
COc1ccc(-c2nc(-c3ccccc3)nc3c2CN(C(=O)c2ccc(C)cc2)CC3)cc1,11.2 µM (active),
COc1ccc(-c2cn3c(C)c(C(=O)Nc4cc(C)cc(C)c4)sc3n2)cc1,inactive,
CCC(O)c1cc2n(n1)CCN(C(=O)c1cnc(C)nc1-c1ccccc1)C2 (stereo unspecified),inactive,
CC[C@H]1CN2CC[C@H]1C[C@@H]2CNC(=O)c1ccc(N(C)C)cc1,,-23.9% [at 44.1 µM] (inactive)
Cc1nn(-c2ccc(C(C)C)cc2)c(C)c1[C@@H]1C=C[C@@H](NC(=O)CC2(CC(=O)O)CCCC2)C1,inactive,
COc1cc(C(=O)Nc2ccc(OCc3cc(=O)n4cc(C)sc4n3)cc2)cc(OC)c1OC,inactive,
COc1cccc(NC(=O)Cn2c(=O)cc(C)c3c(C)nn(-c4cccc(F)c4)c32)c1,inactive,
Cc1ccc(C(=O)Nc2ccc3ncnc(N4CCCCC4)c3c2)s1,inactive,
CC1CCC2(CC1)OCC(C(=O)NCc1ccc3c(c1)OCO3)N2C(=O)c1ccccc1F (stereo unspecified),inactive,
O=C(CC1CCCC1)N1CCOc2ccc(CN3CCc4ccccc4C3)cc2C1,5.01 µM (active),
O=C(Cc1ccccc1)N1[C@H]2CC[C@@H]1c1cnc(-c3ccc(F)cc3)nc1C2,inactive,
CC(c1cccs1)N(C)Cc1ccncc1 (stereo unspecified),inactive,

SMILES,Potency,"activity, negative = inhibition"
Fc1ccc(-c2nc(Nc3cccc(Cl)c3)nc3c2COc2ccccc2-3)cc1,11.2 µM (active),
c1ccc2c(c1)CNC1(CCN(Cc3cccc4ccccc34)CC1)CO2,2 µM (active),
CC(C)c1ccc2oc(-c3cc(NC(=O)c4cccs4)ccc3Cl)nc2c1,inactive,
COC[C@@H]1CN(Cc2ccc(F)c(OC)c2)C[C@H]1C(=O)N(C)C,inactive,
COc1ccc(Cl)cc1NC(=O)Cn1c(=O)c2ccccc2n2nncc12,inactive,
CCC(C)N1CCN(C(=O)CCc2ccc3c(c2)CN(C(=O)C2CC2)CCO3)CC1 (stereo unspecified),inactive,
CCOc1ccc(NC(=O)CN2CCN(CC(=O)Nc3ccc(OC)cc3)CC2)cc1,inactive,
COc1ccccc1/C=C/c1nc(C#N)c(NC(C)c2ccccc2)o1 (stereo unspecified),4.47 µM (active),
Cc1nn(-c2ccccc2)c(C)c1CC(=O)NC1CCCc2c1[nH]c1ccccc21 (stereo unspecified),inactive,
CC(C)CN=C1S[C@H]2[C@H]([C@@H](O)[C@H](O)C[C@@H]2C(N)=O)N1Cc1ccc(F)cc1,inactive,
Cc1ccc(-c2nc(N3CCOCC3)cc3c2CN(Cc2cnn(C)c2)C3=O)cn1,inactive,
Cc1ccccc1CN1CCc2ncc(C(=O)NCCOc3ccccc3)n2CC1,inactive,
COc1ccc(C(=O)N2CCCOCCNC(=O)CC2)c(OC)n1,inactive,
Cc1nn(-c2ccc(C(C)C)cc2)c(C)c1[C@@H]1C=C[C@@H](NC(=S)NCC(C)C)C1,12.6 µM (active),
COc1ccc(C(C(=O)O)N2CCCN(c3ccc(F)cc3)CC2)cc1F (stereo unspecified),inactive,
O=C1CCC2(CCN(Cc3ccc4[nH]ccc4c3)CC2)CN1CCc1ccccc1,7.08 µM (active),
O=C(Cc1cccc(Cl)c1)NCc1nnc2ccc(-c3ccccc3)nn12,inactive,
CN1CCCCCCN(C(=O)C2CCOCC2)[C@H]2CCC[C@H]2C1=O,inactive,
O=C(NCCC1CCN(C(=O)Nc2cccc(F)c2)CC1)c1ccco1,inactive,
Cc1ccc(N2CCN(C(=O)c3ccc4c(c3)N(C)C3CCCCCN3C4=O)CC2)cc1 (stereo unspecified),inactive,
CN(Cc1ccccc1)C[C@H]1CN2CC[C@H]1C[C@@H]2CNC(=O)Nc1ccsc1,10 µM (active),
CCOC(=O)c1c(NC(=O)Cc2coc3ccc(CC)cc23)sc2c1CCC2,inactive,
Cc1ccc(F)c(OCC(=O)c2ccc3c(c2)N(CCCC(=O)NCC2CCCO2)C(=O)CO3)c1 (stereo unspecified),inactive,
COc1ccc(CNC(=O)Cn2cccc2-c2nc(-c3ccc(F)cc3)no2)cc1,inactive,
